Sampled rows, rich in hits. Any-hit rate of the full collection: about 3.2%.
Epigenetic mod: qHTS Assay for Epigenetic Modulators. mouse C127i GFP locus derepression, cytometry, 30 h. Potency, µM (highest dose often 46.1 µM), for inactives: at the highest dose GFP derepression (activation). hit rate 0.09% among 68,000. AID 597, 2007; note: % of control where 0% means no effect
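Derepression screen: silenced CMV-GFP reporter in murine C127i cells, 30 h compound incubation at 37 C, washed cells imaged by laser-scanning cytometer to enumerate GFP-expressing objects of 20 to 120 um.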
Tau filament bind: qHTS Assay for Tau Filament Binding | Microtubule-associated protein tau (Homo sapiens), P10636 | hit rate 2% among 71,000 | Potency, µM (titrated, usually from 57.1 µM), for the others: at the highest dose activity change, negative = inhibition | recombinant tau filaments, thioflavin S fluorescence, 15 h; filaments grown with octadecylsulfate alongside compound;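 note: potency is the fitted concentration of half-maximal effect; % is set by controls: 0 for no effect and ±100 for the full control effect; actives lower thioflavin S fluorescence by blocking filaments or displacing dye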
Target sequence (P10636 whole entry, looked up): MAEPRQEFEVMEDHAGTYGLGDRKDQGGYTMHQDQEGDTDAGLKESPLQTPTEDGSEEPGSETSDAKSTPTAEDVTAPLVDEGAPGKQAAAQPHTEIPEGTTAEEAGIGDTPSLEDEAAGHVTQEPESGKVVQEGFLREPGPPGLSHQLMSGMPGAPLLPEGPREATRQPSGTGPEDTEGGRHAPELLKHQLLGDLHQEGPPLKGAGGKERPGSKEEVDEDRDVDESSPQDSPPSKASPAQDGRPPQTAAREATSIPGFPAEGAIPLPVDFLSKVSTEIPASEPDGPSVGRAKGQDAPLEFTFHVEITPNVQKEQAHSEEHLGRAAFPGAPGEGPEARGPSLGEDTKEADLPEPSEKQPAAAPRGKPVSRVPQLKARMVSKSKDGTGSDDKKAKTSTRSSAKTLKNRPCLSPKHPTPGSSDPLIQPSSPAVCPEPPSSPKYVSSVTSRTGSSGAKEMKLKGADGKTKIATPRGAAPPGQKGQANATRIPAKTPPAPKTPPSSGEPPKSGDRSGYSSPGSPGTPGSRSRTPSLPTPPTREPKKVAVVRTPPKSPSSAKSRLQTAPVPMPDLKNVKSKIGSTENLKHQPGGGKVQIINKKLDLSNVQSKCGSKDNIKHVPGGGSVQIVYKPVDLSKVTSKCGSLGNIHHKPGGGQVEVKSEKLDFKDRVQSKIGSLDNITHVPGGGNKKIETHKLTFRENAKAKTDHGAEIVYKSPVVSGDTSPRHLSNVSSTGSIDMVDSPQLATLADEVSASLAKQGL
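Tau 2 uM in ThS buffer dispensed; compound added; 60 uM ODS added (finals 1 uM tau, 30 uM ODS); 15 h 37 C; fluor ex450/em510.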
ALOX15 inhib: qHTS Assay for Inhibitors of 15-hLO (15-human lipoxygenase). Polyunsaturated fatty acid lipoxygenase ALOX15 (Homo sapiens), P16050. purified 15hLO-1, xylenol orange hydroperoxide absorbance. Potency, µM (top dose mostly 57.1 µM), without a hit: at the highest dose activity change, negative = inhibition, most hits filed as inhibitors. hit rate 1.4% among 74,000. AID 887, 2007; note: potency is the fitted concentration of half-maximal effect; % is set by controls: 0 for no effect and ±100 for the full control effect; nearly all actives have a fitted effect of over 55% in size
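Compounds were preincubated 15 min at room temperature with 40 nM purified human enzyme (25 mM Hepes pH 7.5, 0.01% Triton X-100); 50 uM arachidonic acid reacted 6 min. Fe-xylenol orange detection, 30 min, absorbance ratio 573/405 nm.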
HBB splicing: qHTS Assay for Modulators of Hemoglobin Beta Chain Splicing; hit rate 0.06% among 65,000; AID 925, 2007; HBB splicing reporter cell assay, activation; EGFP reporter with mutant IVS2-654 intron; response scale: normalised to 500 nM splice-correcting PNA; Potency, µM (titrated, usually from 46.1 µM), inactives show at the top dose activation, most hits filed as activators; note: potency is the fitted concentration of half-maximal effect; 0% is about no effect
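Compounds were applied for 2 days to HeLa EGFP-654 cells, 500/well in Optimem with 2% FCS. The reporter's EGFP is disrupted by mis-splicing of beta-globin intron IVS2-654. Readout: summed well GFP fluorescence from 488 nm laser scanning; reference was 500 nM antisense […] 654 PNA.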
DNA Pol III inh: qHTS Assay for Inhibitors of DNA Polymerase III Holoenzyme System. hit rate 0.25% among 71,000. reconstituted DNA polymerase III holoenzyme replication, biochemical. Potency, µM (top dose mostly 57.1 µM), for inactives: at the highest dose activity change, negative = inhibition. AID 603, 2007; note: potency is the fitted concentration of half-maximal effect; % is set by controls: 0 for no effect and ±100 for the full control effect
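Reconstituted *E. coli* holoenzyme (0.35 nM Pol III, 1 nM beta, 154 nM SSB, 2 nM primase) was preincubated with compound for 15 min at RT. Synthesis on 1.4 nM ssM13Gori ran 35 min, then was stopped with PicoGreen/EDTA and read as dsDNA fluorescence.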
UbGFP stabilizer: Ubiquitin-GFP Assay; Ubiquitin-GFP reporter cells, proteasome inhibition, GFP fluorescence; response scale: untreated = 0%, 10 µM MG-132 = 100%; Potency, µM (titrated, usually from 45.9 µM), for the others: top-dose activation (GFP accumulation), usual class: activators; 67,000 tested, under 10 active; AID 526, 2006; active = well fitted activation curve with a large enough effect, not every such curve was filed as active; inconclusive = small, poorly fitted or top-dose-only effect, or another doubt; inactive = no such curve, though single readings can be large or run the other way; note: potency is the fitted concentration of half-maximal effect
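Proteasome blockade was scored as a rise in GFP-expressing U2OS cells carrying a ubiquitin(G76V)-GFP construct, imaged after 4 hr compound treatment at 37 °C across a 46 uM–2.9 nM series.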
* = called active by the depositor; i = inactive; ? = inconclusive; . = no result given; [ ] = remark or other dose. Unless noted, calls come from the whole dose curve; as a rule, active = well fitted curve in the direction sought with a large enough effect; inconclusive = small, poorly fitted or top-dose-only effect, or another doubt; inactive = no such curve, though single readings can be large; an effect the other way counts as inactive or inconclusive.

SMILES	Epigenetic mod	Tau filament bind	ALOX15 inhib	HBB splicing	DNA Pol III inh	UbGFP stabilizer
Oc1ccc(N2CCN(c3ncnc4sc5c(c34)CCC5)CC2)cc1	-1%	-19%	3.2µM*	-3%	-6%	3%
Cc1ccc(C)c2nc(N3CCCC3)c(C#N)cc12	2%	18%	13µM*	.	-7%	-4%
Cc1ccc(S(=O)(=O)N2CCC(C(=O)N[C@@H](C)C(=O)Nc3ccc4c(c3)OCO4)CC2)cc1	9%	10µM*	-16%	-2%	-5%	3%
O[C@@H](c1cc(-c2ccc(Cl)cc2)nc2ccccc12)[C@@H]1CCCCN1	2%[9.22 µM]	7%[11.4 µM]	8%[11.4 µM]	2%[9.22 µM]	-7%[11.4 µM]	12%[9.17 µM]
O=C(CSc1nc2cc(Cl)ccc2s1)c1ccco1	0%	-17%	-4%	3%	-4%	-9%
N#Cc1cn(-c2ccccc2)nc1-c1ccccc1	0%	69%	7%	-1%	-7%	3%
CC(CN(C)C)NC(=O)c1ccc(Cc2nc3ccccc3[nH]2)cc1 (stereo unspecified)	.	.	-3%	.	.	.
N/N=C1/c2ccccc2N[C@H]1OC(=O)Nc1cccc(Cl)c1	0%[9.22 µM]	?	-7%[11.4 µM]	2%[9.22 µM]	-14%[11.4 µM]	-8%[9.17 µM]
S=C(c1ccc(-c2cccc(Cl)c2)o1)N1CCOCC1	0%	16µM*	?	0%[9.22 µM]	-2%	11%
CC(C)(C)c1c2c(c(C(C)(C)C)c3c1OCN(Cc1ccccc1)C3)OCN(Cc1ccccc1)C2	0%[9.22 µM]	-3%[11.4 µM]	?	-1%[9.22 µM]	-16%[11.4 µM]	-5%[9.17 µM]
NC(=O)NCCS[C@H]1CCCC[C@@H]1O	2%[9.22 µM]	-3%[11.4 µM]	4%[11.4 µM]	5%[9.22 µM]	-6%[11.4 µM]	-1%[9.17 µM]
CC(=O)N1CCN(c2ccc(NCc3ccc4c(c3)OCO4)cc2)CC1	-4%	?	?	0%	-5%	-9%
Cc1c(N(C)CS(=O)(=O)O)c(=O)n(-c2ccccc2)n1C	-2%[20.6 µM]	-1%[25.6 µM]	25µM*	-2%[20.6 µM]	-5%[25.6 µM]	-5%[20.5 µM]
CCC1Oc2nc(SC)nnc2-c2ccccc2N1C(=O)c1ccccc1 (stereo unspecified)	0%	-20%	-6%	1%	-4%	-9%
Cc1ccc(Nc2nc(N)nc(CN3CCN(c4ccccc4)CC3)n2)cc1Cl	-2%	16µM*	-19%	-4%[57.5 µM]	-10%	4%
CCOc1ccc(OCc2ccc(C(=O)Nc3ccc(Cl)cn3)o2)cc1	0%	59%	-17%	-1%	0%	-1%
O=C(NCCN1CCCC1)c1ccc(-n2c(=O)c(=O)[nH]c3ccccc32)cc1	.	.	-4%	.	.	.
CC(C)(C)c1cc(CN2CCCC(O)C2)c(O)c(C(C)(C)C)c1 (stereo unspecified)	0%	5µM*	-21%[11.4 µM]	-1%[0.0738 µM]	-6%[11.4 µM]	-14%[9.17 µM]
COCCCn1c(-c2ccco2)nc2ccccc2c1=O	10%	6%	2%	-7%	-4%	-17%
COCCn1c(=O)c(-c2ccc(F)cc2)nc2cnc(Nc3cccc(OC)c3)nc21	3%[9.22 µM]	i	-5%	20µM*	4%	?
CCC(=O)N1c2ccccc2-c2nnc(SC)nc2OC1c1ccc(N(C)C)cc1 (stereo unspecified)	.	25µM*	2%	0%	-1%	6%
COc1cc(N)c(Cl)cc1C(=O)N[C@H]1CCN(CCCOc2ccc(F)cc2)C[C@@H]1OC	-1%	?	?	.	-6%	1%
Cc1ccc(CCNC(=O)C2CCCN2S(=O)(=O)c2ccc3c(c2)CCC(=O)N3)cc1 (stereo unspecified)	3%	-22%	-5%	0%	-3%	3%
Cc1ncn(-c2ccccc2O)c1C	10%[9.22 µM]	3%[11.4 µM]	-1%[11.4 µM]	-2%[9.22 µM]	-6%[11.4 µM]	3%[9.17 µM]
C=CCn1cnc2c(c1=O)c1nc3ccccc3nc1n2/N=C/c1cccc(OC)c1	2%	3.2µM*	1%	3%[57.5 µM]	-7%	-3%
SMILES	Epigenetic mod	Tau filament bind	ALOX15 inhib	HBB splicing	DNA Pol III inh	UbGFP stabilizer
Oc1c(CN2CCN(c3ccccn3)CC2)cc(Cl)c2cccnc12	3.2µM*	-24%	-56%	-1%	-5%	-3%
CC1(C)CC(=O)C2=C(C1)Oc1ncn(Cc3ccco3)c(=N)c1C2c1ccccc1 (stereo unspecified)	0%	16µM*	-7%	-1%	-7%	6%
CCOCCCn1c(=N)c(C(N)=S)cc2c(=O)n3cccc(C)c3nc21	0%	159%	?	0%	25µM*	4%
O=C(c1cc2ncc(Br)cn2n1)N1CCN(C(=O)c2ccco2)CC1	-2%	10%	-10%	-2%	25µM*	-3%
O=C(NC1CCN(Cc2ccccc2)CC1)c1ccc(-n2c(=O)c(=O)[nH]c3ccccc32)cc1	.	.	-7%	.	.	.
COc1ccccc1N1CCN(S(=O)(=O)c2ccc3c4c(cccc24)C(=O)N3)CC1	-1%	-30%	?	0%[57.5 µM]	-1%	2%
CCc1cccc2nc3c(c([Si](CC)(CC)CC)c12)Cn1c-3cccc1=O	.	20µM*	.	3%	1%	.
Cc1ccc2nc(CSc3nnc(-c4ccco4)o3)cc(=O)n2c1	-1%	7%	-27%	-1%	20µM*	2%
COc1ccc(OC)c(C2CC(=O)N3CN(c4ccccc4)CSC3=C2C#N)c1 (stereo unspecified)	-2%	-15%	?	0%	-5%	6%
O=C(CCc1nc2ccccc2[nH]1)NCc1ccc2c(c1)OCO2	-2%	-13%	3%	1%	-4%	-7%
CC1(C)S[C@@H]2[C@H](C(=O)O)N=C(Cc3ccccc3)N2[C@H]1C(=O)O	0%[9.22 µM]	6%[11.4 µM]	63%[11.4 µM]	1%[9.22 µM]	-12%[11.4 µM]	3%[9.17 µM]
Cc1ccc(Cn2c(=N)c(C(=O)NCc3ccco3)cc3c(=O)n4ccccc4nc32)cc1	16%	3.2µM*	-27%	.	0%	-7%
O=C1OC(=O)[C@@H]2[C@@H]1[C@@H]1CC[C@H]2O1	-5%[9.22 µM]	-6%	19%	0%	-6%	-5%
Nc1nc(C(=O)O)c(N=Nc2ccccc2)c(=O)[nH]1	-2%[9.22 µM]	5µM*	-10%[11.4 µM]	1%[9.22 µM]	2%[11.4 µM]	-6%[9.17 µM]
Oc1ccc2ccccc2c1/C=C\c1ccc2c(Br)cc(Br)c(O)c2n1	0%[9.22 µM]	2.5µM*	?	-1%[9.22 µM]	-4%[11.4 µM]	1%[9.17 µM]
CCOC(=O)CCN1C(=O)[C@H]2[C@H]3[C@H](O)[C@H](O)C/C(=N/NC(=O)OCC)[C@H]3CC[C@@H]2C1=O	.	.	3%[11.4 µM]	0%[9.22 µM]	.	.
O=C(O)CCc1c2ccc(=O)c(O)c-2oc2c(O)c(O)ccc12	-3%[9.22 µM]	3.2µM*	3.2µM*	6%[9.22 µM]	0.079µM*	-2%[9.17 µM]
COc1cc2[nH]c(=S)n(C3CCCC3)c(=O)c2cc1OC	2%	40%	16µM*	-3%[57.5 µM]	-2%	-6%
Cc1cc(C)cc(N(CC(=O)O)S(=O)(=O)c2cccnc2)c1	.	5%	-1%	0%	-6%	-12%
O=C(O)[C@@H]1[C@@H]2O[C@H]([C@@H](Br)[C@H]2Br)[C@H]1C(=O)O	1%[9.22 µM]	11%[11.4 µM]	8%[11.4 µM]	4%[9.22 µM]	-10%[11.4 µM]	0%[9.17 µM]
